We go through 21 molecules from PubChem BioAssay AID624117 (National Center for Advancing Translational Sciences (NCATS), 2012).

The structures appear in SMILES notation. Inconclusive results are not listed. A call without a number means that no potency is given here. Calls of active or inactive are those of the source. Calls follow the shape of the dose curve; as a rule, active = well fitted curve in the direction sought with a large enough effect; inconclusive = small, poorly fitted or top-dose-only effect, or another doubt; inactive = no such curve, though single readings can be large or run the other way.

This assay in a line: qHTS Assay for Rab9 Promoter Activators: Hit Validation Using Renilla Luciferase Read-Out. The note with it: Huh7 NPC1 promoter Renilla luciferase reporter, 24 h; series mostly up to 76.9 µM. Put shortly: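 Hit validation in Huh7 NPC promoter-luciferase reporter line: compound treatment 24 h at 37 deg C, then luminescence measured after 10 min room-temperature incubation with […] reagent.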
Consider `O=C(NC(=S)Nc1ccc(CN2CCCCC2)cc1)c1cc2ccccc2o1`, for which the Potency result was “inactive”.
The same measure for `Cc1ccc(N=Cc2sc(O)c3ccccc23)c(C)c1`: “inactive”; for `O=C(CSc1nnc(-c2ccc([N+](=O)[O-])cc2)o1)Nc1ccccn1`: “inactive”.
The value for `COc1ccc2oc(=O)c(C(=O)NC(C)c3ccccc3)cc2c1` (stereo unspecified) was “inactive”; that for `Cc1ccc(C#N)c(SCC(=O)Nc2nccs2)n1` was “inactive”; that for `CC1CN(C(=O)c2ccncc2)CC(C)O1` (stereo unspecified) was “inactive”.
The value for `COc1ccc(NC(=O)CSc2ccc([N+](=O)[O-])cc2)cc1S(=O)(=O)N1CCOCC1` was “inactive”; that for `O=C(CCCOc1ccc(Cl)cc1)N1CCCCC1` was “inactive”; that for `Cc1nnc2n(c1=O)N=C(c1ccc(Cl)cc1)CS2` was “inactive”.
With `COc1ccc(-n2cc(-c3ccc(Cl)cc3)[nH]c2=S)cc1`, the Potency result is “inactive”.
The same measure for `NC(=O)COC(=O)c1ccc2noc(-c3ccccc3)c2c1`: “inactive”; for `CCCCn1c(CCNC(=O)c2cccs2)nc2ccccc21`: “inactive”.
Regarding `CC(=O)[C@@H]1[C@@H](C(=O)c2ccc(C)cc2)[C@]2(C(=O)Nc3ccccc32)[C@H]2C=Cc3cc(F)ccc3N12`, the Potency result was “inactive”.
The same measure for `CC1CCc2sc(C(=O)NNC(=S)NC3CC3)cc2C1` (stereo unspecified): “inactive”; for `C=CCc1ccc(OCCOCCNCCOC)c(OC)c1`: “inactive”; for `Cc1cccc(NC(=O)CSc2nc3ccccc3o2)c1`: “inactive”.
Take `CC(=O)Nc1nnc(SCC(=O)NCCOc2ccccc2)s1`: the Potency entry is “inactive”.
The value for `Cc1ccccc1NC(=O)CSc1ccc(-c2cccnc2)nn1` was “inactive”.
The value for `O=C(CCS(=O)(=O)c1ccccc1)Nc1ccc(-c2nc3ccccc3s2)cc1` was “inactive”.
The same measure for `COC(=O)CSc1nc2cc3c(cc2cc1C#N)OCO3`: “inactive”; for `NCCOc1ccccc1-c1ccccc1`: “inactive”.
